Among the data in PubChem BioAssay are inhibition values, retold here.

The source made the active and inactive calls. No rule for the calls is given here.

The target in the assay is Pantothenate synthetase (Mycobacterium tuberculosis (strain ATCC 25618 / H37Rv)) (UniProt P9WIL5). The experiment in a line: Recombinant Mtb pantothenate synthetase (PanC) inhibitors, coupled enzyme, confirmatory (AID 375).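 Also: 0% = full reaction with vehicle and 100% = no enzyme background.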 The settings on record: coupled enzyme assay; at 10 µM, active compounds read high.
Pantothenate synthetase (Mycobacterium tuberculosis (strain ATCC 25618 / H37Rv)), sequence (P9WIL5 whole entry, looked up): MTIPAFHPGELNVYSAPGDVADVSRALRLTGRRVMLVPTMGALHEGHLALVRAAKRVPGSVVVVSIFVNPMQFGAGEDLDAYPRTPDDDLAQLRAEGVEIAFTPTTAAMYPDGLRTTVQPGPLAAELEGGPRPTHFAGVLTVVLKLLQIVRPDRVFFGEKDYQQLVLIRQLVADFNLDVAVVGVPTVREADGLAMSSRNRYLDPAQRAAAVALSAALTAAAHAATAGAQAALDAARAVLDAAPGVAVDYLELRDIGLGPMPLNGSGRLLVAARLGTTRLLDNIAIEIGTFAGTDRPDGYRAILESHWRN
Broadly, the inhibition is how much of the control response was suppressed. Consider `CN(C)CCCN1C(=O)CSC1c1ccccc1` (configuration not stated), for which the inhibition was 0% (inactive). For the compound `O=C(CN1C(=O)c2ccccc2C1=O)NCC1COc2ccccc2O1` (configuration not stated), the inhibition was 0% (inactive). Regarding `CCC(C)(C)NC(=O)CN(Cc1ccc2c(c1)OCO2)C(=O)CCC(=O)Nc1ccccn1`, the inhibition was 3% (inactive). Turning to `Cc1ccc(-c2nc3cc(NC(=O)C(C)C)ccc3o2)cc1`, the inhibition was 0% (inactive). Turning to `O=C(c1nn2cccnc2c1Cl)N1CCN(c2ccccc2)CC1`, the inhibition was 6% (inactive).

Take `CCOC(=O)/N=C(/NC(=O)Nc1ccc(C(=O)OCC)cc1)OC`: the inhibition was 0% (inactive).

On to `Cc1ccnc(SCCn2c(N3CCN(Cc4ccccc4)CC3)nc3c2c(=O)[nH]c(=O)n3C)n1`, for which the inhibition was 0% (inactive). Then `COc1cc(NS(=O)(=O)c2ccc(N)cc2)nc(OC)n1`, with 0% (inactive); and `Cc1ccc(S(=O)(=O)NCCC(=O)OCn2nnc3ccccc3c2=O)cc1`, with 1% (inactive); and `O=C(O)CCn1c(SCc2ccccc2)nc2ccccc21`, with 0% (inactive). For `Cc1ccccc1CN1CCN(C(=O)c2cccc(F)c2)CC1`, the inhibition is 0% (inactive).

Regarding `COc1ccc(CCNC(=O)CCN2C(=O)C3CC=CCC3C2=O)cc1OC` (configuration not stated), the inhibition is 0% (inactive). Regarding `c1ccc(N2CCN(Cc3ccnc4ccccc34)CC2)cc1`, the inhibition is 2% (inactive). In the case of `C=CCn1c(SCC(=O)c2ccc(OC)cc2)nnc1C(C)NC(=O)c1cccs1` (configuration not stated), the inhibition was 0% (inactive). Then `O=C(NC1(C(F)(F)F)C(=O)Nc2c1c(=O)[nH]c(=O)n2Cc1ccco1)C1CCCCC1` (configuration not stated), with 0% (inactive). As for `Cc1ccc2cc3cc(C(=O)NCCN4CCOCC4)oc3nc2c1`, the inhibition is 4% (inactive). Take `Cn1c(=O)cc(NCCc2ccccc2)[nH]c1=O`: the inhibition is 0% (inactive).
